Compound activity as filed in PubChem BioAssay.
TrxR1 inh: qHTS Assay for Inhibitors of Mammalian Selenoprotein Thioredoxin Reductase 1 (TrxR1): qHTS; recombinant rTrxR1, NADPH fluorescence consumption, selenite substrate; Potency, µM (top dose mostly 114 µM), for inactives: at the highest dose activity change, negative = inhibition, most hits filed as inhibitors; Thioredoxin reductase 1, cytoplasmic (Rattus norvegicus), O89049; 390,000 compounds, 1% hits; note: % is set by controls: 0 for no effect and ±100 for the full control effect; nearly all actives have a fitted effect of over 65% in size
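Rat TrxR1 (90 nM in the dispensed reagent) was pre-reduced with 400 uM NADPH for 5 min at room temperature, then incubated with compound for 15 min. After 400 uM selenite was added, NADPH fluorescence (Ex 340/Em 450 nm) was followed for 8 min.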
IDH1 R132H inh: qHTS for Inhibitors of mutant isocitrate dehydrogenase 1 (IDH1): qHTS; Isocitrate dehydrogenase [NADP] cytoplasmic (Homo sapiens), O75874; IDH1-R132H enzyme, NADPH consumption, diaphorase/resazurin fluorescence; 390,000 compounds, 0.093% hits; AID 602179, 2012; Potency, µM (doses to about 76.6 µM), for the others: at the highest dose activity change, negative = inhibition, usual class: inhibitors; note: % is set by controls: 0 for no effect and ±100 for the full control effect; nearly all actives have a fitted effect of over 65% in size
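IDH1-R132H (0.5 ug/mL) preincubated 30 min with compound, then NADPH (0.016 mM) and alpha-KG (2 mM) added; 80 min at RT, pH 7.5. Remaining NADPH coupled via diaphorase/resazurin to fluorescence (540/590 nm); concentration-response curves normalized to no-enzyme control.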
TrxR1 substrate: qHTS Assay for Substrates of Mammalian Selenoprotein Thioredoxin Reductase 1 (TrxR1): qHTS; purified TrxR1 substrate turnover, NADPH consumption readout; 390,000 compounds, 0.01% hits; AID 588456, 2011; Thioredoxin reductase 1, cytoplasmic (Rattus norvegicus), O89049; Potency, µM (titrated, usually from 114 µM), for inactives: at the top dose activity change, negative = substrate turnover; note: % is set by controls: 0 for no effect and ±100 for the full control effect; nearly all actives have a fitted effect of over 50% in size
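Rat TrxR1, dispensed at 90 nM, was prereduced with 400 uM NADPH (final) for 5 min at ~22 deg C, then incubated with compound 15 min before 400 uM selenite. A first-read NADPH fluorescence drop versus no-compound background flagged substrates.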
Nrf2 inh: Nrf2 qHTS screen for inhibitors; Potency, µM (top dose mostly 46 µM), inactives show at the top dose activity change, negative = inhibition, most hits filed as inhibitors; A549 ARE-Fluc reporter, luciferase luminescence, 18-24 h; 360,000 compounds, 2.1% hits; note: % is set by controls: 0 for no effect and ±100 for the full control effect; nearly all actives have a fitted effect of over 60% in size
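Concentration-response testing used A549 ARE_Fluc cells at 5000 cells/well. Following an 18-24 h compound incubation, viability was read by fluorescence (Ex 405/Em 525) and luciferase output by luminescence.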
A549 tox-1: Nrf2 qHTS screen for inhibitors: counterscreen for cytotoxicity | AID 504648, 2011 | 390,000 compounds, 0.16% hits | Potency, µM (highest dose often 46 µM), without a hit: at the highest dose activity change, negative = cytotoxicity, most hits filed as inhibitors | A549 ARE-Fluc cells, CellTiter-Fluor viability, 18-24 h; note: % is set by controls: 0 for no effect and ±100 for the full control effect
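Cytotoxicity counterscreen: CellTiter-Fluor fluorescence was measured in A549 ARE_Fluc cells after 18-24 h of compound exposure in a concentration series. The subsequent BugLite luminescent read reports ARE-luciferase activity.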
Mito fusion yeast: qHTS Assay for Small Molecule Inhibitors of Mitochondrial Division or Activators of Mitochondrial Fusion | S. cerevisiae fusion-defective mutant growth rescue, CellTiterGlo 48 h | Potency, µM (series often up to 46.1 µM), inactives show at the highest dose growth rescue (activation), hits mostly activators | 320,000 compounds, 0.23% hits | AID 485298, 2010; note: % of control where 0% means no effect; nearly all actives have a fitted effect of over 45% in size
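S. cerevisiae fusion-defective temperature-sensitive mutants (e.g. fzo1-1, mgm1-5) grown 48 h at 37C in YPEG (ethanol/glycerol non-fermentable) medium with 23 nl compound per well; growth rescue read as CellTiterGlo luminescence.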
FLuc enzyme inh: Nrf2 qHTS screen for inhibitors: Purified Fluc Biochemical Counterscreen for Hit Validation. shares compounds with Nrf2 inh. purified firefly luciferase, luminescence inhibition. Potency, µM (series often up to 57.5 µM), without a hit: at the highest dose activity change, negative = inhibition, usual class: inhibitors. 1,400 compounds, 4% hits; note: % is set by controls: 0 for no effect and ±100 for the full control effect; nearly all actives have a fitted effect of over 65% in size
Target sequence (P08659 whole entry, looked up): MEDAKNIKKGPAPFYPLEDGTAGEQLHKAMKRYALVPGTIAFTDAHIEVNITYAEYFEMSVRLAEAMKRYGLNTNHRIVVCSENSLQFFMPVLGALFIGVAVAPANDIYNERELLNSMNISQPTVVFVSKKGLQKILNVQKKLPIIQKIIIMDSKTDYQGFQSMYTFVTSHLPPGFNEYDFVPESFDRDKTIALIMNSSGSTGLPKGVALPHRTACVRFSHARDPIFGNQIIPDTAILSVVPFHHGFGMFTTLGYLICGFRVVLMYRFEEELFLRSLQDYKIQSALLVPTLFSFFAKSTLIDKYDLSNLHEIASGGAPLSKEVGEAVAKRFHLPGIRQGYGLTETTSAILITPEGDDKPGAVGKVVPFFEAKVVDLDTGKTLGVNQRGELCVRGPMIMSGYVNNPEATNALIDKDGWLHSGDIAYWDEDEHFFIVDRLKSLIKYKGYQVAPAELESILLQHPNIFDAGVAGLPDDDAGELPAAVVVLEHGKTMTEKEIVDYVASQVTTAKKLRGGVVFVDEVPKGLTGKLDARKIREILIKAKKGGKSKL
A549 tox-2: Nrf2 qHTS screen for inhibitors: A549 ARE-Fluc Cytotoxicity Counterscreen for Hit Validation; shares compounds with Nrf2 inh; A549 ARE-Fluc cells, cytotoxicity counterscreen; Potency, µM (doses to about 46.1 µM), for inactives: at the top dose activity change, negative = cytotoxicity, most hits filed as inhibitors; 1,400 compounds, 2% hits;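 note: cells exposed to compounds for 18 to 24 hours; % is set by controls: 0 for no effect and ±100 for the full control effect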
Nrf2 ARE inh: Nrf2 qHTS screen for inhibitors: Nrf2 A549 ARE-Fluc Confirmation Assay for Hit Validation; shares compounds with Nrf2 inh; A549 ARE-firefly luciferase reporter, luminescence; Potency, µM (doses to about 46.1 µM), for the others: top-dose activity change, negative = inhibition, hits mostly inhibitors; 1,400 compounds, 74% hits; note: % is set by controls: 0 for no effect and ±100 for the full control effect; nearly all actives have a fitted effect of over 65% in size
An asterisk follows results filed as active; [ ] = remark or other dose. Most compounds without a hit are left out; they make up all but 3.1% or so of the library. Calls come from the whole dose curve; as a rule, active = well fitted curve in the direction sought with a large enough effect; inconclusive = small, poorly fitted or top-dose-only effect, or another doubt; inactive = no such curve, though single readings can be large; an effect the other way counts as inactive or inconclusive. Potency is the fitted concentration of half-maximal effect.

For O=S(=O)(Nc1ccc(Cc2ccncc2)cc1)c1ccc(Cl)cc1 the results were TrxR1 inh 14%[57.1 µM], IDH1 R132H inh -3%, TrxR1 substrate 6%[57.1 µM], Nrf2 inh 9.2µM*, A549 tox-1 -16%, Mito fusion yeast 5%, FLuc enzyme inh 0%, A549 tox-2 -1% and Nrf2 ARE inh 16µM*.
For COc1cccc(C(=O)Nc2c(C(=O)NC(C)(C)C)oc3ccccc23)c1 the results were TrxR1 inh 61%, IDH1 R132H inh 10%, TrxR1 substrate 20%, Nrf2 inh inconclusive, A549 tox-1 6%, FLuc enzyme inh 1%, A549 tox-2 -14% and Nrf2 ARE inh -16%.
Screening O=C1c2ccccc2C(=O)c2c1cccc2N1CCCC1 returned TrxR1 inh -6%, IDH1 R132H inh 1%, TrxR1 substrate -2%, Nrf2 inh 7%, A549 tox-1 inconclusive and Mito fusion yeast 19%.
O=C(O)CCSc1ncnc2sc(-c3ccccc3)cc12 was read as TrxR1 inh inconclusive, IDH1 R132H inh 0%, TrxR1 substrate 8%, Nrf2 inh 2.1µM*, A549 tox-1 -14%, Mito fusion yeast 19%, FLuc enzyme inh 9.5µM*, A549 tox-2 -3% and Nrf2 ARE inh 6.5µM*.
`COc1cc(OC)c(/C=C/c2ccc3ccccc3n2)c(OC)c1` gave TrxR1 inh -3%, TrxR1 substrate -4%, FLuc enzyme inh -24%, A549 tox-2 inconclusive and Nrf2 ARE inh 6.5µM*.
CC(=O)Nc1ccc2nc(-c3cccn3C)[nH]c2c1 was read as TrxR1 inh -2%, IDH1 R132H inh 0%, TrxR1 substrate -6%, Nrf2 inh inconclusive, A549 tox-1 0% and Mito fusion yeast -4%.
`Cc1cc(C)c2nc(NNC(=O)c3ccc(S(=O)(=O)N4CCCC(C)C4)cc3)sc2c1` (stereo unspecified) gave TrxR1 inh 13%[57.1 µM], IDH1 R132H inh -4%, TrxR1 substrate 6%[57.1 µM], Nrf2 inh 4.1µM*, A549 tox-1 inconclusive, Mito fusion yeast -6%, FLuc enzyme inh -1%, A549 tox-2 -19% and Nrf2 ARE inh 6.5µM*.
`CCOC(=O)C1C(=O)C=C(c2cccc(NS(C)(=O)=O)c2)CC1c1ccco1` (stereo unspecified) gave TrxR1 inh -28%[57.1 µM], IDH1 R132H inh 4%, TrxR1 substrate 6%[57.1 µM], Nrf2 inh -9%, A549 tox-1 -1% and Mito fusion yeast -3%.
For COc1cccc(CN(C)C(=O)c2cc(COc3ccc4ncccc4c3)on2)c1 the results were TrxR1 inh 21%[57.1 µM], IDH1 R132H inh 4%, TrxR1 substrate 5%[57.1 µM], Nrf2 inh 3.7µM*, A549 tox-1 inconclusive, Mito fusion yeast -3%, FLuc enzyme inh -8%, A549 tox-2 -1% and Nrf2 ARE inh 7.3µM*.
